# Measured values taken from PubChem BioAssay AID1347172 (National Center for Advancing Translational Sciences (NCATS), 2019).
# Records with an inconclusive call do not appear. Active and inactive are the calls of the source. The call rests on the fitted dose curve; in most records, active means well fitted inhibition curve with a large enough effect; inconclusive means small, poorly fitted or top-dose-only effect; inactive means flat fitted curve, though single readings scatter.
# Assay: Secondary qRT-PCR qHTS assay for selected Zika virus inhibitors
# Settings: Vero cells ZIKV infection, NS5 RNA qRT-PCR, 24 h; series mostly up to 32.6 µM; activity change, negative = inhibition: at the top concentration
# From the text: Assay Submitters (PI): Avindra Nath, Ph.D., National Institute of Neurological Disorders and Stroke (NINDS), Bethesda, MD Radhakrishnan Padmanabhan, Ph.D., Georgetown University (GU), Washington D.C. Zika Virus causes congenital defects, including microcephaly and is associated with Guillain-Barre syndrome, eningoencephalitis and myelitis in infected adult. […] Using a target-based approach, we hope to establish a screening paradigm to uncover novel, cell-active NS2B-NS3 protease (Zika Virus) specific inhibitors from NCATS' collection of small molecules using qHTS. […] Four assay panel was created to identify potential Zika Virus inhibitors. Namely, (1) GU unlinked NS2B-NS3 AMC tagged protease qHTS, (2) GU unlinked NS2B-NS3 Rhodamine tagged protease qHTS, (3) NINDS linked NS2B-NS3 AMC tagged protease qHTS, (4) NINDS linked NS2B-NS3 Rhodamine tagged protease qHTS. Inhibitors of the Zika virus primary screens are confirmed using qRT-PCR secondary assays, qRT-PCR mCherry orthogonal assay, and qRT-PCR viability counterscreen. Early Translation Branch (ETB) National Center for Advancing Translational Sciences (NCATS), Rockville, MD National Institute of Health (NIH), Bethesda, Maryland
# 384-well ZIKV qRT-PCR Assay: Vero cells were treated with the indicated compounds at different concentrations, infected with ZIKV (MOI=1) and incubated at 37 degrees C for 3 hours to permit virus invasion. After 3 hr, supernatant was removed, and cells were washed once to remove extracellular virus. After a further 21 hr incubation, infected cells were washed three times with cold PBS (4 degrees C). Plates were then process using the TaqmanGene Expression Cells-to-Ct Kit (ThermoFisher Scientific) following the manufactures protocol. Primers directed to the NS5 sequence (F-[…]; R-GCTCGGCCAATCAGTTCA) along with Taqman probe (FAM-[…]-BHQ; Biosearch Technologies) were used to quantify drug inhibition of viral load. Reactions were run at initial 95 degrees C for 10 min, then 40 cycles of 95 degrees C for 20 sec and 60 degrees C for 40 sec using a LightCycler 480 (Roche). Relative viral copy numbers were generated by normalizing to cells treated with vehicle.
SMILES,Potency,"activity change, negative = inhibition"
O=C(Nc1ccc(Br)cc1)c1cc(Br)cc(Br)c1O,22.4 µM (active),–
Oc1c(Cl)c(Cl)c(Cl)c(Cl)c1Cl,–,-11.8% (inactive)
CN(C)[C@@H]1C(=O)C(C(N)=O)=C(O)[C@@]2(O)C(=O)C3=C(O)c4c(O)ccc(Cl)c4[C@@](C)(O)[C@H]3C[C@@H]12,–,-7.44% (inactive)
C[C@]12CC[C@@H]3c4ccc(OC(=O)N(CCCl)CCCl)cc4CC[C@H]3[C@@H]1CC[C@@H]2O,–,-2.06% (inactive)
CN(C)[C@@H]1C(=O)C(C(N)=O)=C(O)[C@@]2(O)C(=O)C3=C(O)c4c(O)cccc4[C@@](C)(O)[C@H]3C[C@@H]12,–,7.09% (inactive)
